Screening results (PubChem)
ABCB6 inh MLPCN = blocks the human ABCB6 transporter; Q9NP58; K562-ABCB6 porphyrin accumulation, flow cytometry, 1 h; hits give low values; 360,000 tested, 0.19% active; fluorescence ratio to DMSO, % at 10 µM;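 active means fluorescence ratio to DMSO below 75%, the collection mean minus 3 SD; inconclusive means too few cells collected in the well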;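 further: signal is porphyrin accumulated inside mitochondria; 100% equals median channel fluorescence of DMSO control wells; lower ratio means ABCB6 inhibition with less porphyrin fluorescence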
Target sequence (Q9NP58 whole entry, looked up): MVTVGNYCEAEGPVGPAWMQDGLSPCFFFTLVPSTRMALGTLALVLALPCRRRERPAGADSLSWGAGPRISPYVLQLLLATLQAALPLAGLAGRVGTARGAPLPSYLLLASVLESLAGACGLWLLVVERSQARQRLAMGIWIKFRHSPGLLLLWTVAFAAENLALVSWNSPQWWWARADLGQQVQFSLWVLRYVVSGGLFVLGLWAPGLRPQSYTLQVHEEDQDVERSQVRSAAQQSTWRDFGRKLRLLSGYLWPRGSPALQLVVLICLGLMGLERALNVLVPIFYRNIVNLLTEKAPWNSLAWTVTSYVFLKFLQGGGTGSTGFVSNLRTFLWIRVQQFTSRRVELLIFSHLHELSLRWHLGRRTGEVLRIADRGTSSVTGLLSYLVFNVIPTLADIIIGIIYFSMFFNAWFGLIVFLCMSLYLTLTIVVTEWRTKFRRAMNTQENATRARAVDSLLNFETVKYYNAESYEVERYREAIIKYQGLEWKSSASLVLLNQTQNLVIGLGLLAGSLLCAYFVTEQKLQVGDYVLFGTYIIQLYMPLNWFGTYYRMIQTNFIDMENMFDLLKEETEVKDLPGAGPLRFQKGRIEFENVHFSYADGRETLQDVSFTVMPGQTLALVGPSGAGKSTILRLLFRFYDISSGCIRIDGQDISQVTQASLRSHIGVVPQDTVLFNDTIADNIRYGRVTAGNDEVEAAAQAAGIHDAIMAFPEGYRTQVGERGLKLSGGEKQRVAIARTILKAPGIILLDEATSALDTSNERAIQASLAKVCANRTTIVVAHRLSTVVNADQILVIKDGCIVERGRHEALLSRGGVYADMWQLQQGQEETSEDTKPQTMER
Granule exo inh = lytic granule exocytosis inhibition | TALL-104 LAMP-1 surface exposure, flow cytometry; cells stimulated with thapsigargin and PMA | inhibition, % at 10 µM | 360,000 tested, 0.66% active;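 active means inhibition above about 55%, limit read from the data; inconclusive means no clear call, values can overlap the other calls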
Myeloid diff 2 = compounds promoting myeloid differentiation; AID 624256; calls only at 10 µM; ER-HoxA9 myeloid progenitors, lysozyme-GFP differentiation, flow cytometry; 360,000 tested, 1% active;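 active means normalized GFP-positive differentiation at or above the plate's own cutoff, the solvent-only control mean plus 3 SD; inconclusive means no clear call, values can overlap the other calls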;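 further: cells exposed to compound for four days before flow analysis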
Granule exo CP1 = lytic granule exocytosis inhibition; shares compounds with Granule exo inh; TALL-104 cells, LAMP-1 externalization, flow cytometry; stimulated with PMA plus thapsigargin; inhibition, % at 10 µM; 1,500 tested, 11% active; in the data active means inhibition above about 60%;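 further: 0% = stimulated vehicle wells and 100% = unstimulated wells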
Starred values were filed as active, the others as inactive; i = inactive; u = inconclusive; x = no result shown. A selection: hits, their analogues and other compounds. The true share with any hit is near 1.8%.

SMILES | ABCB6 inh MLPCN | Granule exo inh | Myeloid diff 2 | Granule exo CP1
CCCCC[C@@H](C)N1C[C@H](COCc2ccccc2)Oc2cc(N3CC[C@@H](N(C)C)C3)ccc2S1(=O)=O | 99 | 74* | i | 72*
COc1ccc2nc(-c3ccccc3)nc(SC)c2c1 | 98 | -2 | i | x
CC1CCN(C(=O)c2nc[nH]c2C(=O)N2CCC(C)CC2)CC1 | 96 | 34 | i | x
Cc1cc(S(=O)(=O)N2CCOCC2)ccc1OCC(=O)N1CCCC1 | 91 | 10 | i | x
Cn1cnnc1SC1CCCCC1NS(=O)(=O)c1ccccc1 (stereo unspecified) | 97 | -1 | i | x
O=C(O)COc1ccccc1/C=C1\C(=O)Nc2ccc(Br)cc21 | 99 | 0 | i | x
O=C(N=C1SC2CS(=O)(=O)CC2N1Cc1ccc(F)cc1)C1CCCO1 (stereo unspecified) | 103 | 1 | i | x
O=C(Nc1ccc(F)cc1)c1cccnc1N1CCCCC1 | 103 | -5 | i | x
CC1CN(S(=O)(=O)c2cccc(C(=O)NCC(c3cccs3)N3CCOCC3)c2)CC(C)O1 (stereo unspecified) | 99 | -4 | i | x
COc1cccc(-c2nc(NCc3ccccc3)c3ccccc3n2)c1O | 98 | 64* | i | 14
CC(C)c1ccc(-c2nc(N3CCCCC3)[nH]c(=O)c2C#N)cc1 | 104 | 4 | i | x
CN(C)c1ccc(-c2csc(C(C)(O)c3ccc(F)c(F)c3)n2)cc1 (stereo unspecified) | 97 | 13 | i | x
CC1CCCN(S(=O)(=O)c2cccc(C(=O)OCC(=O)N(C)Cc3c(F)cccc3Cl)c2)C1 (stereo unspecified) | 97 | 0 | i | x
O=C1NC(c2cccc(OCc3ccccc3)c2)Nc2ccccc21 (stereo unspecified) | 96 | -2 | x | x
CCOc1ccc(S(=O)(=O)n2cc(-c3ccccc3)c(N)n2)cc1 | 91 | 67* | i | -7
CCOC(=O)C1=CCN(S(=O)(=O)c2ccc(F)cc2)C1c1ccc(F)cc1 (stereo unspecified) | x | 6 | i | x
COc1ccccc1N1C(=O)C2C(c3ccc(F)cc3)NN(C(=O)c3ccc(C)cc3)C2C1=O (stereo unspecified) | 96 | -4 | i | x
COC(=O)c1cc(C(=O)c2cc(Cl)ccc2O)coc1=N | 105 | 1 | i | x
COC(=O)[C@H]1[C@H]2C[C@@H]3c4[nH]c5cc(OC)ccc5c4CCN3C[C@H]2C[C@@H](OC(=O)/C=C/c2cc(OC)c(OC)c(OC)c2)[C@@H]1OC | 114 | 48 | i | x
CCCCN1C(=O)C(CC(=O)NCc2ccco2)CC(C(=O)N(CC)CC)=C1C (stereo unspecified) | 93 | 0 | i | x
Cc1nn(CC(=O)NCCCN2CCC(Cc3ccccc3)CC2)c(=O)c2cc(-c3ccccc3)nn12 | 101 | 87* | i | 3
CCCCc1ccc(NC(=O)CSc2nc(=O)n(CCN(CC)CC)c3c2CCCC3)cc1 | 100 | 82* | i | -2
CCNc1nc(-c2sc(NC(=O)C(C)(C)C)nc2C)c(-n2cc(-c3ccccc3)nn2)s1 | 107 | 79* | i | 58
CC(NS(=O)(=O)c1ccc(OCC(=O)NCc2ccccn2)cc1)c1ccccc1 (stereo unspecified) | 95 | -11 | i | x
CCOc1ccc(C(=O)CCC(=O)N2CCN(S(=O)(=O)c3cccc(F)c3)CC2)cc1 | 98 | -2 | i | x
SMILES | ABCB6 inh MLPCN | Granule exo inh | Myeloid diff 2 | Granule exo CP1
COc1cc(CN2CCCC(N3CCN(c4ccccc4C)CC3)C2)cc(Cl)c1O (stereo unspecified) | 95 | 57* | i | -3
CCOc1ccc(CCNC(=O)CN2C(=O)CCSc3ccccc32)cc1OCC | 97 | 96* | i | -4
O=C(NCc1cccnc1)c1cc(C(=O)C2CC2)c[nH]1 | 90 | -3 | i | x
C/C=C(/C)C(=O)O[C@@H]1Cc2c(ccc3ccc(=O)oc23)OC1(C)C | 97 | 3 | i | x
COc1cc(/C=C2/SC(=S)N(CCC(=O)Nc3ccccc3)C2=O)cc(OC)c1OC | 96 | 19 | i | x
O=C(CN1CCN(C(c2ccccc2)c2ccccc2)CC1)N1CCN(c2ccccc2)CC1 | 96 | 71* | i | -1
COc1ccc(-c2cncc3nccn23)cc1OC | 96 | -6 | i | x
COC(=O)c1ccccc1NS(=O)(=O)c1ccc(Cl)nc1 | 99 | 86* | i | -11
c1cncc(-c2ccnc3ncnn23)c1 | 99 | -5 | i | x
CC1(C(=O)OCC(=O)Nc2nc(-c3ccc(F)c(F)c3)cs2)CC1(Cl)Cl (stereo unspecified) | 95 | 92* | i | 101*
Cc1ccc(-n2c(CCc3ccccc3)nnc2SCC(=O)NCc2ccccc2)cc1C | 99 | 68* | i | 13
Cc1cccc(-c2nc(CS(=O)CC(=O)NCCc3ccc(Cl)cc3)c(C)o2)c1 (stereo unspecified) | 96 | 58* | u | -4
COc1ccc(C(=O)NNC(=O)c2ccc(F)c(S(=O)(=O)N3CCOCC3)c2)cc1 | 97 | 5 | i | x
Clc1ccc(OCCCNCc2ccccc2)c2ccccc12 | 92 | 99* | i | 6
Nc1nc(N)c2cc([N+](=O)[O-])ccc2n1 | 95 | 1 | i | x
CCc1ccc(C2C(C#N)=C(N)SC(N)=C2C#N)cc1 | 113 | 1 | i | x
Cc1c(NC(=O)COC(=O)c2cccc(F)c2)c(=O)n(-c2ccccc2)n1C | 96 | -3 | i | x
Cc1csc(SCC(=O)NCc2ccccc2)n1 | 99 | -2 | x | x
O=C(CSc1nccn(-c2cccc(F)c2)c1=O)Nc1ccc(Cl)cc1F | 100 | 76* | i | -10
c1ccc(Nc2nc(NCc3ccco3)c3ccccc3n2)cc1 | 107 | 77* | i | 6
COc1cccc(NC(=O)COc2cccc(-n3cnnn3)c2)c1 | 100 | -1 | i | x
O=C(c1ccco1)N1CCCC(c2nc3c(nnn3Cc3c(Cl)cccc3Cl)c(=O)[nH]2)C1 (stereo unspecified) | 94 | -7 | x | x
COC(=O)c1c(NC(=O)c2ccc(C(=O)c3ccccc3)cc2)sc2c1CC(C)(C)NC2(C)C | 94 | 67* | u | 63*
COc1cc(/C=C2\SC(=S)N(CCC(=O)Nc3ccccc3)C2=O)cc(OC)c1OC | 94 | -5 | i | x
COc1ccc2nc3ccccc3nc2c1N | 101 | 82* | i | -13
SMILES | ABCB6 inh MLPCN | Granule exo inh | Myeloid diff 2 | Granule exo CP1
COC(=O)c1c(NC(=O)c2nc3ccccc3s2)sc2c1CC(C)(C)NC2(C)C | 94 | 67* | i | 85*
CN(c1cc2c(c3c1ccn3C)C1CCC2O1)C1CCCCC1 (stereo unspecified) | 97 | -1 | i | x
CCc1ccc(-c2cc3c(=O)n(CC(=O)NCCCN4CCC(Cc5ccccc5)CC4)nc(C)n3n2)cc1 | 95 | 55 | u | x
Cc1cccc(NC(=O)[C@H](Cc2c[nH]c3ccccc23)NC(=O)[C@@H]2Cc3ccccc3CN2)c1 | 99 | 1 | i | x
Cc1ccc(S(=O)(=O)N2CC(O)C2)cc1 | 86 | -6 | i | x
COc1ccc(Cn2nnnc2CN2CCC(O)(c3ccccc3F)CC2)cc1 | 104 | 3 | i | x
COCCCNCCOc1ccccc1-c1ccccc1 | 96 | -5 | i | x
O=C(NCCn1cc(SCc2ccc(F)cc2)c2ccccc21)c1c(F)cccc1F | 95 | 22 | i | x
